High-throughput results (PubChem BioAssay)
RE007 growth inh: qHTS Assay for Inhibitors of the HIV-1 protein Vpr. AID 651644, 2012. S. pombe RE007 Vpr strain, BacTiter-Glo ATP luminescence, 24 h. Potency, µM (top dose mostly 92.2 µM), most hits filed as inhibitors. 360,000 compounds, 0.21% hits; active means well fitted falling curve with a large enough effect; inconclusive means small, poorly fitted or top-dose-only effect; inactive means no such curve, though single readings can be large or run the other way; further: nearly all actives have a fitted effect of over 50% in size
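Fission yeast RE007 carrying one integrated HIV-1 vpr copy, seeded at OD 0.01 in PMG+AL medium with 23 nL pinned compound. Grown 24 h at 30 degrees; viability read by BacTiter-Glo luminescence after 5 min.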
Pf growth 96h: Primary qHTS for delayed death inhibitors of the malarial parasite plastid, 96 hour incubation | P. falciparum luciferase reporter growth, 96 h | Potency, µM (highest dose often 28.7 µM), most hits filed as inhibitors | 320,000 compounds, 6.9% hits | AID 504834, 2011; active means well fitted inhibition curve with a large enough effect; inconclusive means small, poorly fitted or top-dose-only effect, or another doubt; inactive means no such curve, though single readings can be large or run the other way
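Delayed-death screen, second-generation endpoint: infected erythrocytes, 2% hematocrit, 0.05% parasitemia final; 96 hours at 37 C, 5% CO2; luciferase detection reagent; luminescence decrease equals reduced growth.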
NS1 inh: qHTS Assay for Inhibitors of Influenza NS1 Protein Function; 270,000 compounds, 0.4% hits; Potency, µM (highest dose often 46.1 µM); further: actives are rising curves; nearly all actives have a fitted effect of over 50% in size
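Read-out: OD600 growth recovery of NS1-expressing budding yeast. Cells grown overnight at 30C in -URA glucose medium, washed, resuspended and diluted 1:100 in 2% galactose assay medium, pH 6.0. Same strain lacking NS1 served as positive control.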
SARS PLP yeast: qHTS of Yeast-based Assay for SARS-CoV PLP | S. cerevisiae expressing SARS-CoV PLpro, growth rescue | Potency, µM (highest dose often 32.9 µM), usual class: activators | 330,000 compounds, 0.19% hits | AID 485353, 2010; further: nearly all actives have a fitted effect of over 55% in size
Pf growth 48h: Primary qHTS for delayed death inhibitors of the malarial parasite plastid, 48 hour incubation | P. falciparum luciferase growth in erythrocytes, 48 h | Potency, µM (titrated, usually from 28.7 µM), usual class: inhibitors | 310,000 compounds, 5.9% hits | AID 504832, 2011; active means well fitted inhibition curve with a large enough effect; inconclusive means small, poorly fitted or top-dose-only effect, or another doubt; inactive means no such curve, though single readings can be large or run the other way
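Luciferase-expressing P. falciparum in infected erythrocytes (2% hematocrit, 0.1% parasitemia final) in RPMI 1640/0.5% Albumax were exposed to compound for 48 hours at 37 C, 5% CO2; growth read as luminescence.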
Numbers stand for hits; n = inactive; u = inconclusive; x = no result shown; [ ] = another dose, or the depositor's remark. An excerpt weighted towards active compounds, which were near 9.5% of everything screened. Unless noted, the call rests on the fitted dose curve.

SMILES	RE007 growth inh	Pf growth 96h	NS1 inh	SARS PLP yeast	Pf growth 48h
CCOC(=O)c1[nH]c2ccc(OC)cc2c1N=CN(C)C	n	0.13µM	n	n	n
CCCNC(=O)NNC(=O)c1ccc(F)cc1	n	n	x	n	n
CCN(c1ccccc1C(=O)O)S(=O)(=O)c1ccc2[nH]c(=O)[nH]c2c1	n	n	n	n	n
CCN(CC)CCNC(=S)Nc1ccc2nc(N3CCCC3)cc(C)c2c1	n	n	x	n	u
CCCc1nc2oc3c(OC)ncnc3c2c2c1COC(C)(C)C2	n	6.6µM	n	n	x
COc1cc(C)ccc1OCCCOc1c(Cl)cccc1Cl	n	0.131µM	n	n	n
CSc1nnc(Nc2ccccc2C)s1	n	9.3µM	n	n	x
CNc1nc(NC)c2cn[nH]c2n1	n	x	x	x	x
COC(=O)C1=CN(c2cc(C)cc(C)c2)C=C(C(=O)OC)C1c1cccc(F)c1	n	u	n	n	12µM
Cc1cc(=O)oc2cc(OCC(=O)N/N=C/c3ccccc3O)ccc12	n	9.3µM	n	n	n
S=C1N[C@H](c2ccccc2)N[C@H](c2ccccc2)S1	x	x	n	x	x
COc1ccc(OCC(=O)Nc2ccccc2C(=O)Nc2ccc(C(=O)O)cc2)cc1	n	n	n	n	n
CC1=C(C#N)C(C(F)(F)F)(C(F)(F)F)N=C(c2ccco2)N1	n	8.3µM	n	n	n
C=CCn1c(O)c(N=NC(=S)Nc2ccc(OC)c(Cl)c2)c2ccccc21	n	n	n	n	3.7µM
CCCc1cc(=O)oc2cc(C)cc(OC(C)C(=O)NCCN3CCOCC3)c12 (stereo unspecified)	n	9.28µM	n	n	10.4µM
CC1Cc2ccccc2N1C(=O)CN1CCN(Cc2ccccc2)CC1 (stereo unspecified)	n	n	n	n	n[0.00184 µM]
Cc1ccc(C(=O)COc2ccc3c(C)cc(=O)oc3c2)cc1	n	n	n	n	u
Cc1onc(-c2c(Cl)cccc2Cl)c1C(N)=S	n	n	x	n	n
CCc1nc(N2CCN(C(=O)c3ccco3)CC2)c(C#N)c2c1COC(C)(C)C2	n	u	n	n	10.4µM
CC1Cc2ccccc2N1C(=O)CNc1ccccc1N1CCCCC1 (stereo unspecified)	n	13µM	x	n	u
O=C(C1CCCN(C2CC(=O)N(c3ccc(Cl)cc3)C2=O)C1)N1CCCC1 (stereo unspecified)	5.6µM	u	n	n	n
C/C(=N/NC(=O)C1CCCCC1)c1ccc([N+](=O)[O-])cc1	n	n	n	n	n
CCc1nc2nc(C)c(NS(=O)(=O)c3ccc(Cl)s3)c(=O)n2[nH]1	n	u	n	n	u
O=C(O)CCNc1ncnc2nc[nH]c12	x	x	n	x	x
Cc1ccc(C(=O)N2CCN(c3cc(=O)[nH]nc3-c3ccccc3)CC2)cc1	n	12µM	n	n	u
SMILES	RE007 growth inh	Pf growth 96h	NS1 inh	SARS PLP yeast	Pf growth 48h
CC1CCN(C(=O)c2[nH]cnc2C(=O)Nc2ccon2)CC1	n	n	x	n	n
CCc1cc(C(=O)c2ccc(OC)cc2)c(NC(=O)CN2CCCCC2)s1	n	3.7µM	n	n	3.7µM
CCOC(=O)C1(C)CCCCCN1C(=O)c1ccc(SC(F)(F)F)cc1 (stereo unspecified)	n	x	x	x	x
COc1ccc(NC(=S)N/N=C/c2cccn2Cc2ccccc2F)cc1	n	n	x	n	u
CN(Cc1ccccc1)Cc1nc2c([nH]1)c(=O)[nH]c(=O)n2C	n	10.4µM	n	n	n
CCCCn1c(N)c(N(Cc2ccccc2OC)C(=O)CN2C(=O)NC(C)(c3ccccc3)C2=O)c(=O)[nH]c1=O (stereo unspecified)	n	n	x	n	n
CC1(C)O[C@@H]2C[C@H]3[C@@H]4C[C@H](F)C5=CC(=O)C=C[C@]5(C)[C@@]4(F)[C@@H](O)C[C@]3(C)[C@]2(C(=O)CO)O1	n[18.4 µM]	u	n	n	u
O=C(O)c1nc(-c2ccccc2)[nH]c1C(=O)O	x	x	n	x	x
C(=N\Nc1nc2ccccc2[nH]1)/c1cccs1	n	2.6µM	n	n	2.9µM
Cc1cccc(Cl)c1NC[C@H](O)CN1CCN(C)CC1	x	x	n	x	x
CC(=O)NC(C)c1nc2ccccc2n1CC(=O)NC(C)CCc1ccccc1 (stereo unspecified)	n	u	x	n	n
Oc1ccccc1/C=N/NC(=S)NC1CC2CCC1C2 (stereo unspecified)	u	1.3µM	n	n	3.7µM
CCOc1ccc2[nH]c(=O)c(CN(CCN3CCCC3)C(=S)Nc3ccccc3OCC)cc2c1	n	u	n	n	6.57µM
COc1ccc(CN2CCOCCOCCN(Cc3ccc(OC)cc3)CCOCCOCC2)cc1	n	u	n	n	13.1µM
Clc1cc2c(c(CSC3=NCN(CC4CC4)CN3)c1)OCOC2	x	x	n	x	x
O=C(Nc1ccccc1)N1CC=C(c2ccc(F)cc2)CC1	n	x	n	n	10µM
CC(=O)Nc1ccc(NC(=O)CC(c2ccccc2)c2ccccc2)cc1	n	n	n	x	12µM
O=C(CCc1nnc(CCCc2ccccc2)o1)NCC(F)(F)F	n	n	n	n	n
CC(C)(C)SCCNC(=O)CN(c1ccc(F)cc1)S(=O)(=O)c1ccccc1	n	n	n	n	u
COc1ccccc1NC(=O)C1CCN(C(=O)c2ccco2)CC1	n	n	n	n	n
CN1CCC(=O)N([C@H](COc2ccccc2)Cc2ccccc2)CC1	n	u	n	n	n
C/C(=N\NC(=O)C(c1ccccc1)c1ccccc1)c1ccc(O)cc1	n	u	n	n	u
Nc1ccc(-c2nc3ccc(-c4nc5ccccc5o4)cc3[nH]2)cc1	n	n	n	n	9.28µM
CCN(Cc1ccc(OC)c(F)c1)C(C)C(=O)Nc1ccc(S(=O)(=O)N2CCCC2)cc1 (stereo unspecified)	n	u	x	n	10µM
O=C(O)CCC(=O)Nc1cc(C(F)(F)F)cc(C(F)(F)F)c1	n	n	n	n	u
SMILES	RE007 growth inh	Pf growth 96h	NS1 inh	SARS PLP yeast	Pf growth 48h
O=C(NC1CCCCCC1)C(=S)NCCc1ccccc1	n	10.4µM	n	n	n
C=CCc1cc(C)ccc1OCCOCCC(C(=O)OCC)C(=O)OCC	n	12µM	n	n	n
O=C(CN1CCN(c2ncc(C(F)(F)F)cc2Cl)CC1)N1CCN(c2ncc(C(F)(F)F)cc2Cl)CC1	n	11.7µM	n	n	x
COC(=O)C1=CN(Cc2ccc(OC)cc2)C=C(C(=O)OC)C1c1ccsc1	n	n	n	n	7.4µM
C/C(=N\NC(N)=S)c1cc(-c2ccccc2)c(-c2ccccc2)s1	n	u	n	n	9.3µM
COc1ccc(Cl)cc1NC(=S)N(Cc1cccnc1)Cc1ccco1	n	n	x	n	10.4µM
CN(C(=O)c1ccc(NC(=O)Cc2ccc(NC(=O)C3CCN(C(=O)C4CCCC4)CC3)cc2)cc1)C1CC1	n	2.1µM	x	n	u
